Results as given in PubChem BioAssay AID1159580 (chemical genetic matrix, 2015).
Several values for one entry are separate records, joined by “and”; a condition that tells them apart may be missing. Equal entries are not always repeated. Out of some 5,500 compounds screened, about 2,000 (36%) were called active. About 18% were inconclusive and are not listed. No stated cut-off is given here; in the data, active means normalized growth mostly below about 0.91 (no sharp cut-off); inconclusive means no clear call, values can overlap the other calls; inactive means mostly above about 0.92. Some of the results follow.

Experiment: chemical genetic growth profiling, strain panel (AID 1159580);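 further: tested at 20 µM; growth read once vehicle control cultures reached saturation at 30 °C; 1 = growth at the plate median or of vehicle wells; lower values mean less growth of the strain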
Settings: S. cerevisiae deletion strains, growth OD

Measured: normalized growth

O=C(Cn1ccnc1[N+](=O)[O-])NCCO
inactive: locus YAL013W, strain DEP1, hits give low values 0.996 | locus YAL021C, strain ccr4, hits give low values 1.02 | locus YAL026C, strain drs2, hits give low values 1.02 | locus YAL030W, strain snc1, hits give low values 1.01 | locus YBL061C, strain skt5, hits give low values 1.03 | locus YBR009C, strain hhf1, hits give low values 1.02 | locus YBR021W, strain FUR4, hits give low values 1.03 | locus YBR023C, strain chs3, hits give low values 1.02 | locus YBR171W, strain sec66, hits give low values 1.04 | locus YBR229C, strain ROT2, hits give low values 1.01 | locus YBR231C, strain swc5, hits give low values 1 | locus YBR279W, strain paf1, hits give low values 1 | locus YCL011C, strain gbp2, hits give low values 1.01 | locus YCL016C, strain dcc1, hits give low values 1.02 | locus YCL029C, strain bik1, hits give low values 1.02 | locus YCL061C, strain MRC1, hits give low values 1.01 | locus YCL069W, strain vba3, hits give low values 1.01 | locus YCR088W, strain abp1, hits give low values 1.01 | locus YDL005C, strain med2, hits give low values 1.02 | locus YDL035C, strain GPR1, hits give low values 1.02 | locus YDL040C, strain nat1, hits give low values 1.01 | locus YDL074C, strain BRE1, hits give low values 0.99 | locus YDL101C, strain DUN1, hits give low values 1 | locus YDL134C, strain PPH21, hits give low values 0.996 | locus YDL185W, strain tfp1, hits give low values 0.999 | locus YDL192W, strain arf1, hits give low values 1.01 | locus YDR001C, strain nth1, hits give low values 1.01 | locus YDR069C, strain doa4, hits give low values 1.02 | locus YDR101C, strain arx1, hits give low values 1.01 | locus YDR137W, strain rgp1, hits give low values 1.05 | locus YDR150W, strain NUM1, hits give low values 0.998 | locus YDR159W, strain sac3, hits give low values 1.02 | locus YDR162C, strain NBP2, hits give low values 0.985 | locus YDR195W, strain ref2 1.02 | locus YDR297W, strain sur2, hits give low values 1.01 | locus YDR318W, strain mcm21, hits give low values 1.03 | locus YDR334W, strain swr1, hits give low values 1.01 | locus YDR335W, strain msn5, hits give low values 1.01 | locus YDR388W, hits give low values 1.01 | locus YDR392W, strain spt3, hits give low values 1.03 | locus YDR502C, strain sam2, hits give low values 0.988 | locus YEL003W, strain gim4, hits give low values 1 | locus YEL037C, strain rad23, hits give low values 1.02 | locus YEL061C, strain CIN8 (second series), hits give low values 1.01 | locus YEL061C, strain CIN8, hits give low values 1 | locus YER015W, strain faa2, hits give low values 1 | locus YER016W, strain bim1, hits give low values 1.01 | locus YER110C, hits give low values 1 | locus YER111C, strain swi4, hits give low values 1.02 | locus YER155C, strain BEM2 (second series), hits give low values 1.01 | locus YER155C, strain BEM2, hits give low values 1 | locus YER167W, strain BCK2, hits give low values 1.03 | locus YFR010W, strain ubp6, hits give low values 1.02 | locus YGL078C, strain dbp3, hits give low values 0.983 | locus YGL086W, strain mad1, hits give low values 1.03 | locus YGL167C, strain pmr1, hits give low values 1.02 | locus YGL173C, strain kem1, hits give low values 1.01 | locus YGL227W, strain vid30, hits give low values 1.01 | locus YGL240W, strain doc1, hits give low values 1.02 | locus YGL248W, strain PDE1, hits give low values 0.999 | locus YGL253W, strain hxk2, hits give low values 0.982 | locus YGR078C, strain PAC10, hits give low values 0.995 | locus YGR135W, strain pre9, hits give low values 0.988 | locus YGR229C, strain SMI1, hits give low values 0.999 | locus YGR252W, strain gcn5, hits give low values 1.09 | locus YHR013C, strain ard1, hits give low values 1.04 | locus YHR027C, strain rpn1, hits give low values 1.01 | locus YHR030C, strain SLT2, hits give low values 1.01 and 0.984 | locus YHR079C, strain IRE1 (second series), hits give low values 1.01 | locus YHR079C, strain IRE1, hits give low values 0.998 | locus YHR094C, strain hxt1, hits give low values 1.01 | locus YHR129C, strain ARP1, hits give low values 1.01 | locus YHR142W, strain chs7, hits give low values 1.02 | locus YHR200W, strain rpn10, hits give low values 1.01 | locus YIL066C, strain RNR3, hits give low values 1.01 | locus YIL073C, strain SPO22, hits give low values 1.04 | locus YIL125W, strain kgd1, hits give low values 0.997 | locus YIR030C, strain dcg1, hits give low values 1.01 | locus YJL092W, strain hpr5, hits give low values 1.02 | locus YJL095W, strain BCK1 (second series), hits give low values 1.01 | locus YJL095W, strain BCK1, hits give low values 1.01 and 0.995 | locus YJL115W, strain asf1, hits give low values 1.01 | locus YJL129C, strain trk1, hits give low values 1.02 | locus YJL134W, strain LCB3, hits give low values 1.01 | locus YJL154C, strain vps35, hits give low values 1.02 | locus YJL166W, strain qcr8, hits give low values 1.01 | locus YJL168C, strain set2, hits give low values 1.01 | locus YJL187C, strain SWE1 (second series), hits give low values 0.999 | locus YJL187C, strain SWE1, hits give low values 1.01 | locus YJR043C, strain POL32, hits give low values 1.04 | locus YJR066W, strain TOR1, hits give low values 0.972
